Measured values published in the supplement of paper PMC6555819.

Columns and labels:
Assay in all cases: PBM binding z-score (relative to random genomic background probes); higher = stronger binding; sequences stand for … in GC…GCGATTGACAGCGTAGAATGAAGG
[1] = tested on: FXR:RXRa (NR concentration 270 nM, RXRa partner concentration 90 nM)
In short: (§1)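 Probes were double-stranded and carried 34-nt variable regions with direct-repeat seeds, single-nucleotide variants, half-site ablations and random human genomic background sequences, printed on custom Agilent 4×180K protein-binding microarrays. Arrays were incubated 1 h with ligand-free nuclear receptor dimers in PBS pH 7.4, 2% milk, 0.02% Triton X-100, 1 mM DTT, 0.2 mg/mL BSA and 0.4 mg/ml salmon testes DNA. Antibodies against each partner (one per run) detected binding, and scanned fluorescence was regression-normalized. Binding z-scores use the random background probes as reference.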

[2] = tested on: LXRa:RXRa (NR concentration 270 nM, RXRa partner concentration 90 nM)
In short: as §1

[3] = tested on: LXRa homodimer (NR concentration 270 nM)
In short: as §1

[4] = tested on: LXRb:RXRa (NR concentration 270 nM, RXRa partner concentration 90 nM)
In short: as §1

[5] = tested on: LXRb homodimer (NR concentration 270 nM)
In short: as §1

[6] = tested on: PPARa:RXRa (NR concentration 270 nM, RXRa partner concentration 90 nM)
In short: as §1

[7] = tested on: PPARg:RXRa (NR concentration 180 nM, RXRa partner concentration 90 nM)
In short: as §1

[8] = tested on: PPARg:RXRa 270nM:90nM, anti-RXR (NR concentration 270 nM, RXRa partner concentration 90 nM)
In short: as §1

[9] = tested on: PPARg:RXRa 30nM:10nM, anti-RXR (NR concentration 30 nM, RXRa partner concentration 10 nM)
In short: as §1

[10] = tested on: PPARg:RXRa 90nM:30nM, anti-RXR (NR concentration 90 nM, RXRa partner concentration 30 nM)
In short: as §1

[11] = tested on: PPARg:RXRa DBDmut IVT, anti-RXR (DBD mutation: RXRa K156A/R161A, NR concentration 270 nM, RXRa partner concentration 90 nM)
In short: as §1

[12] = tested on: PPARg:RXRa IVT, anti-PPARg (NR concentration 270 nM, RXRa partner concentration 90 nM)
In short: as §1

[13] = tested on: PPARg DBDmut:RXRa IVT, anti-PPARg (DBD mutation: PPARg1 K132A/R137A, NR concentration 270 nM, RXRa partner concentration 90 nM)
In short: as §1

[14] = tested on: PPARg DBDmut IVT, anti-PPARg (DBD mutation: PPARg1 K132A/R137A, NR concentration 270 nM)
In short: as §1

[15] = tested on: PPARg homodimer (NR concentration 180 nM)
In short: as §1

[16] = tested on: PXR:RXRa (NR concentration 270 nM, RXRa partner concentration 90 nM)
In short: as §1

[17] = tested on: PXR homodimer (NR concentration 270 nM)
In short: as §1

[18] = tested on: RARa:RXR (NR concentration 270 nM, RXRa partner concentration 90 nM)
In short: as §1

[19] = tested on: RARa homodimer (NR concentration 270 nM)
In short: as §1

[20] = tested on: RARb:RXRa (NR concentration 270 nM, RXRa partner concentration 90 nM)
In short: as §1

Sequence | PBM binding z-score [1] | PBM binding z-score [2] | PBM binding z-score [3] | PBM binding z-score [4] | PBM binding z-score [5] | PBM binding z-score [6] | PBM binding z-score [7] | PBM binding z-score [8] | PBM binding z-score [9] | PBM binding z-score [10] | PBM binding z-score [11] | PBM binding z-score [12] | PBM binding z-score [13] | PBM binding z-score [14] | PBM binding z-score [15] | PBM binding z-score [16] | PBM binding z-score [17] | PBM binding z-score [18] | PBM binding z-score [19] | PBM binding z-score [20]
CCTAGTTGGACAGGAGGTCACACACCGGATATGA | 3.17 | 3.27 | 1.86 | 3.19 | 0.666 | 4.11 | 2.52 | 2.96 | 0.938 | 2.35 | 0.493 | 2.64 | 0.73 | 0.338 | 3.06 | 4.13 | 1.32 | 4.3 | 1.71 | 3.23
CAAACTAGGTCACCGGTAGGTCAAAGTCCGCATG | 5.71 | 4.92 | 3.87 | 4.52 | 0.66 | 5.98 | 9.32 | 7.44 | 5.74 | 7.12 | 8.32 | 9.19 | 3.98 | 4.14 | 4.51 | 4.51 | 0.526 | 5.43 | 1.6 | 4.95
ATATGTAGGTTATCGGGTCATTCTGTTTGCGCAT | 3.44 | 3.6 | 2.23 | 3.26 | 1.27 | 4.93 | 6.86 | 6.16 | 3.52 | 5.94 | 7.83 | 7.65 | 3.52 | 2.76 | 2.77 | 3.48 | 1.54 | 3.91 | 1.87 | 2.57
CAAACTAGGTCAAAGGGCAAAGTCGAGCCAACCA | 6.12 | 5.04 | 1.25 | 4.01 | 0.969 | 6.94 | 12.9 | 10.6 | 11 | 11.7 | 8.37 | 8.59 | 2.1 | 1.17 | 2.46 | 4.09 | 0.769 | 6.57 | 0.986 | 4.51
TAGCCTATGTCATTGGGCCAGTATAGTACGCATC | -0.278 | -0.41 | -0.519 | -0.0433 | -0.648 | 0.0352 | 0.577 | 0.178 | 0.0263 | 0.065 | 0.158 | 0.381 | 0.11 | 0.249 | -0.0273 | -0.188 | -0.118 | -0.0244 | -0.0402 | 0.0995
TTACCAATGTGAAGGTCGTTGATCCCTCTGTAGA | 1.87 | 2.22 | 0.434 | 1.74 | 0.0606 | 1.3 | -0.039 | 1.1 | 1.12 | 0.829 | 0.314 | 0.221 | -0.143 | 0.211 | 0.84 | 1.37 | 0.539 | 1.45 | 0.451 | 0.862
ATATGTAGGTTATCAGGTCATTCAGTTTGCGCAT | 3.19 | 3.57 | 4.4 | 2.93 | 1.68 | 4.62 | 7.23 | 5.99 | 4.05 | 5.54 | 7.41 | 7.44 | 1.79 | 2.79 | 2.91 | 3.44 | 9.35 | 3.2 | 2.11 | 2.86
TCGAGTAGGGTAGGGGCATTCAGAATGGCGTCGA | 0.264 | 0.12 | 0.0875 | 1.16 | 1.6 | 0.956 | 0.642 | 1.82 | 1.02 | 1.4 | 1.02 | 1.33 | -0.123 | 1.32 | 0.484 | 0.566 | 0.395 | 0.405 | 0.0821 | 0.666
GCGATTAGTTGAAAGGGCAACCGAATGATTCTCG | 0.286 | 0.514 | -0.112 | 0.595 | -0.521 | 1.88 | 1.74 | 3.51 | 1.24 | 2.72 | 0.242 | 0.29 | -0.291 | -0.4 | 0.619 | 0.575 | 0.0647 | 1.43 | -0.197 | 1.87
ATCGAAAGGTCGAGGTAAGTATAGAGAAAGGGAA | 3.98 | 3.46 | 0.361 | 2.66 | 0.336 | 4.29 | 2.72 | 3.32 | 1.2 | 2.24 | 0.0665 | 1.66 | 1.14 | 1.3 | 1.24 | 2.31 | 0.464 | 3.24 | 1.21 | 4.06
ACAGACAGGTGAGTGAAGGTAACCCAGCTGGACG | 0.353 | -0.0379 | -0.585 | -0.271 | -0.844 | 0.275 | 0.708 | 0.399 | -0.129 | 0.213 | 0.473 | 0.884 | 0.557 | -0.411 | 0.0822 | -0.299 | -0.316 | 0.365 | -0.386 | 0.623
TCTAGTAGGTTAGTCGGGGCATTCAGCCAACATA | 0.874 | 0.731 | 0.367 | 1.54 | 0.412 | 1.9 | 0.856 | 2.5 | 2.88 | 2.8 | 4.91 | 4.13 | 0.243 | 0.851 | 1.41 | 0.733 | 0.807 | 0.939 | 0.282 | 0.996
TTTTGTAGATCAAAGGTTAAGAAAGCCGAAGCCT | 1.35 | 2.03 | 0.327 | 2.09 | 0.386 | 5.08 | 9.51 | 8.59 | 8.23 | 9.36 | 1.61 | 3.98 | 0.975 | 1.12 | 1 | 2.05 | -0.0288 | 3.17 | 0.339 | 2.07
CGTCCAGGGTCAGCAGGTCAGTGAAAGCGACGTG | 5.44 | 3.06 | -0.214 | 3.1 | -0.458 | 5.11 | 4.16 | 4.41 | 0.684 | 2.92 | 1.76 | 3.07 | -0.496 | -0.836 | 2.79 | 3.35 | 0.0152 | 4.85 | 0.53 | 4.69
CCAGACAGGTGATAGGTAACTCAGTCTGGTACGC | -0.225 | -0.0796 | -0.151 | -0.0572 | -0.589 | 0.765 | 1.82 | 2.56 | 0.858 | 1.92 | 0.575 | 0.559 | -0.871 | 0.0703 | 0.624 | -0.293 | -0.225 | 0.152 | 0.246 | 0.0928
